Hit rate of the full screen: of about 390,000 compounds, about 2,200 (0.56%) were called active. Another 3% or so got no clear call; they are omitted. The call rests on the fitted dose curve; in most records, active means well fitted inhibition curve with a large enough effect; inconclusive means small, poorly fitted or top-dose-only effect; inactive means no such curve, though single readings can be large or run the other way. What follows is part of a selection rich in actives, with near analogues and random picks from the rest. A call without a number means that no potency is given here.
Potency means the concentration at half of the fitted maximal effect.

In this assay the target is Chromobox protein homolog 1 (Homo sapiens) (UniProt P83916). Kind of assay: HTS for Inhibitors of HP1-beta Chromodomain Interactions with Methylated Histone Tails. Further: nearly all actives have a fitted effect of over 70% in size. To be noted: AlphaScreen HP1-beta / biotin-H3K9me3 peptide binding; series mostly up to 114 µM. From the text: As our understanding of epigenetics expands, it is becoming clear that players in this field are potential targets for drug development. This area of epigenetic therapy has established applications for the treatment of cancer and neurological diseases. We have been involved in this field for a number of years and have performed high-throughput screens to identify the first small molecule inhibitors of protein methyltransferases. These methyltransferases target multiple substrates, and thus regulate many arms of an epigenetic pathway. The methylation of different substrates often generates docking sites for effector proteins that harbor binding domains (chromo, tudor, PHD, MBT and ANK repeats). It has been proposed that the binding sites generated for different proteins by these post-translational modifcations mediate downstream effects on chromatin. Consistent with this theory, di- and tri-methylation of histone H3K9 facilitates the binding of heterochromatin protein HP1. The HP1 protein harbors a chromodomain that is responsible for the methyl-dependent interaction between HP1 and lysine 9 of histone H3. HP1 was first described in flies as a heterochromatin associated protein that can regulate gene silencing. It harbors a chromodomain that binds H3K9me3. In addition, it harbors a chromoshadow domain that interacts with a large number of proteins that are involved in heterochromatin formation and gene repression. There are three highly related HP1 isoforms. All three variants are associated with pericentric heterochromatin and it is not clear whether they have specific or redundant functions. MPP8 is also involved in the repression of gene in euchromatic regions (unpublished data) and like HP1 its chromodomain binds H3K9me3. MPP8 harbors an ankyrin repeat region that is likely involved in binding and recruiting interacting proteins with transcriptional repressive function, much like the chromoshadow domain of HP1 does. We hypothesize that by inhibiting specific protein-protein interactions we will be able to develop compounds that block a single arm of an epigenetic pathway. The specificity attained by blocking a single protein-protein interaction will be far greater than that attained by blocking the enzyme that regulates one of many interactions. Low-affinity protein-protein interactions (Kd in the single- to double-digit micromolar range) such as those discussed here have been very difficult to assay by traditional techniques such as fluorescence polarization or fluorescence resonance energy transfer. We have developed a sensitive chemiluminescence-based assay (Quinn, et al. 2009), which serves as the starting point for this project. The following is a validation assay to identify lead compounds that can block methyl-dependent protein-protein interactions (specifically HP1-beta), which can be used as probes to analyze these methyl-driven interactions and perhaps even developed into targeted epigenetic therapies. NIH Chemical Genomics Center [NCGC] NIH Molecular Libraries Probe Centers Network [MLPCN] MLPCN Grant: DA031087 Assay Submitter (PI): Mark Bedford, University of Texas, Medical Anderson Cancer Center, TX
Chain of Chromobox protein homolog 1 (Homo sapiens) (P83916 whole entry, looked up): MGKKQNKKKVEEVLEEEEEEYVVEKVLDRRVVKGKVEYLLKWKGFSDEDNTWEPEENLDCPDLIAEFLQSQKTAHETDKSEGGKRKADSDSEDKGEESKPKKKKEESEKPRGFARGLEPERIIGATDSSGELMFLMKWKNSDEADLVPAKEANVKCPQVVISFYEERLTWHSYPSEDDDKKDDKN
To each well, 2 uL of HP1-beta protein (final 50 nM) and 1 uL biotinylated histone peptide trimethylated at Lys9 [b-H3(1-18)K9me3] (final 50 nM) was added in 1x PBS buffer, pH 7.4, containing 0.01% Tween-20 using a nanoliter dispenser. Formation of a protein-peptide complex proceeded at room temperature for 30 min. A Kalypsys pin-tool was employed to transfer 23 nL of library compound solution in DMSO to each well. Aurintricarboxylic acid (ATA) was used as an intraplate control with a 12-point titration in duplicate. Following a 30 min incubation of the protein-peptide complex with compounds at room temperature, a mixture of 40 ug/mL each streptavidin-coated donor and nickel chelate acceptor AlphaScreen beads (final 10 ug/mL) was added in a 1 uL dispense for a final volume of 4 uL. […]
Take `COc1ccccc1CNC(=O)C(=O)NCC(c1cccs1)S(=O)(=O)c1cccs1` (stereo unspecified): the Potency entry was “inactive”.

As for `CC1CCN(C(=O)c2ccc3c(c2)NC(=O)CN3)CC1`, the Potency entry was “inactive”.

As to `Cc1ccc(Cl)cc1NC(=O)/C(C#N)=C\c1cn(Cc2ccc(F)cc2)c2ccccc12`, the Potency entry is “inactive”.

As for `COc1ccc(-c2noc(-c3ccc(N4CCN(c5ccccc5)CC4)c([N+](=O)[O-])c3)n2)cc1OC`, the Potency result was “inactive”. For `Cc1ccccc1C(=O)Nc1ccc(N2CCCCCC2)cc1` the value was 35.5 µM (active); for `CCOC(=O)C1Nc2ccc(C(F)(F)F)cc2C2C=CCC12` (stereo unspecified), “inactive”; for `CCOc1ccc(CC(=O)NCCc2csc3nc(-c4ccccc4F)nn23)cc1`, “inactive”.

With `CCc1ccc(NC(=O)C(C)OC(=O)/C=C/c2cccc([N+](=O)[O-])c2)cc1` (stereo unspecified), the Potency entry was “inactive”. For `COc1cccc(CNC(=O)c2ccc3c(c2)sc2nc(-c4cccc(OC)c4)cn23)c1` the value was “inactive”; for `COc1ccc(-c2nc(=N)sn2-c2ccccc2)cc1`, 14.1 µM (active); for `COc1ccc(Cn2c(=O)[nH]c3cc(C(=O)N4CCN(C(=O)c5ccco5)CC4)ccc3c2=O)cc1`, “inactive”. For `Cc1ccc(NC2=NC(c3ccccc3)n3c(nc(C)cc3=O)N2)cc1` (stereo unspecified), the Potency result was “inactive”. On to `COc1cccc(N2CCN(c3ccc4nnc(CCC(=O)N5CCN(C)CC5)n4n3)CC2)c1`, for which the Potency entry was “inactive”.

Consider `CCN(CC)c1ccc(NC(=O)CN2CCN(c3ccccn3)CC2)cc1`, for which the Potency entry is “inactive”. As for `COc1ccc(Cl)cc1NC(=O)CN(C)C(=O)CNC(=O)C12CC3CC(CC(C3)C1)C2`, the Potency entry is “inactive”. For `COC(=O)C1=C(C)N(c2ccc(C)cc2)/C(=C/c2ccc(O)cc2)C1=O` the value was “inactive”. For `COc1cc(Cl)cc(C2NC(=O)NC(C)=C2C(=O)NCc2ccccc2)c1O` (stereo unspecified) the value was “inactive”. For `Cc1oc2ccc(O)c(CN3CCCCC3)c2c1C(=O)Nc1cccc(C(F)(F)F)c1` the value was “inactive”. Turning to `Cc1ccc(C(=O)Nc2ccccc2F)cc1S(=O)(=O)N1CCOCC1`, the Potency entry was “inactive”.

For `CC(C)OC(=O)c1ccc(NCc2cc(O)ccc2O)cc1Cl`, the Potency was 39.8 µM (active). For `Cc1ccc2nc(COc3cccc(NC(=O)c4cccc(Cl)c4)c3)cc(=O)n2c1`, the Potency result was “inactive”. For `COc1cc(/C=C/C(=O)OCC(=O)Nc2cccc(Oc3ccccc3)c2)ccc1O` the value was “inactive”; for `N#Cc1cc2[nH]c(=O)c(=O)[nH]c2cc1[N+](=O)[O-]`, “inactive”. For `Cc1cccc(-n2c(N)c(C(=O)N3CCN(C)CC3)sc2=S)c1` the value was 7.94 µM (active); for `Cn1c(CCCOc2ccc(Cl)cc2Cl)n[nH]c1=S`, “inactive”. For `CCCOC(=O)c1c(NC(=O)c2cc3nc(-c4ccc(OC)cc4)cc(C(F)(F)F)n3n2)sc2c1CCCC2` the value was “inactive”; for `CCOC(=O)c1cc2c(=O)n3ccccc3nc2n(CC2CCCO2)c1=NC(=O)c1ccccc1Br` (stereo unspecified), “inactive”; for `COc1ccc(N2C(=O)/C(=C\c3ccco3)N=C2SCC(N)=O)cc1Cl`, “inactive”. Regarding `CCCNc1ncnc2c1c(-c1ccccc1)cn2-c1ccc(OCC)cc1`, the Potency entry is “inactive”. Regarding `CCN(C(=O)Cn1cnc2sc(C)c(S(=O)(=O)N3CCN(c4ncccn4)CC3)c2c1=O)c1ccccc1F`, the Potency entry was “inactive”. Turning to `CN(C)c1ccc(/C=C/C(=O)c2ccc(C(C)(C)C)cc2)cc1[N+](=O)[O-]`, the Potency is 31.6 µM (active). `Cc1c(S(=O)(=O)NCc2ccccc2)c(=O)n(C)c(=O)n1C`: the Potency entry was “inactive”. For `COC(=O)/C=C\C(=O)Nc1cccc([N+](=O)[O-])c1` the value was 10 µM (active); for `Cc1ccc(C)c(Nc2nnc(-c3ccc(C)c(S(=O)(=O)N4CCCCC4)c3)c3ccccc23)c1`, “inactive”. For `COc1ccc(/C=C/C(=O)c2cc(Br)ccc(=O)c2O)cc1` the value was 50.1 µM (active). For `CCOc1ccc(NC(=O)CCc2c(C)nn(-c3ccc(N4CCCC4)nn3)c2C)cc1` the value was “inactive”. With `O=C1C[C@@H](c2ccc3ccccc3c2)N1S(=O)(=O)c1ccccc1[N+](=O)[O-]`, the Potency entry is “inactive”.

As to `OCC(CO)(CO)NCc1ccc(-c2ccccc2)cc1`, the Potency entry was “inactive”. Turning to `CCC(Sc1nnc(-c2ccc(OC)cc2)c(-c2ccc(OC)cc2)n1)C(=O)NC1CCCCC1` (stereo unspecified), the Potency entry was “inactive”. Regarding `COc1ccc(NC(=O)CN(C)C(=O)c2ccc(NC3CC3)c([N+](=O)[O-])c2)cc1`, the Potency result was “inactive”. For the compound `CC(C)c1ccc(NS(=O)(=O)c2ccc3[nH]cc(C(=O)NC4CCCC4)c(=O)c3c2)cc1`, the Potency result is “inactive”. For `COc1ccc(C(CCN2CCOCC2)c2c(OC)cc(OC)c3c2OC(=O)CC3c2ccc(OC)cc2)cc1` (stereo unspecified) the value was “inactive”; for `COc1cc(N2CCCC2)c(OC)cc1/C=C(/C#N)c1cccc(Br)c1`, 35.5 µM (active).

Regarding `O=C(NCC1CC1)C1(C(F)(F)F)C/C(=C\CCO)CCCO1` (stereo unspecified), the Potency entry was “inactive”. For `Cn1nnc(NC(=S)NC(=O)c2ccccc2)n1` the value was 70.8 µM (active); for `Cc1cc(C)cc(OC(C)C(=O)Nc2nc3c(s2)CCCC3)c1` (stereo unspecified), “inactive”. For `COc1ccccc1CN1CCC(CNC(=O)c2cnn(-c3cccc(Cl)c3)c2C2CCN(C(=O)OC(C)(C)C)CC2)CC1` the value was “inactive”; for `CCCCC(=O)OC1=CN(Cc2ccccc2)S(=O)(=O)c2ccccc21`, “inactive”; for `CCOc1ccc(CNC(=O)Cn2cc3c(n2)-c2c(oc(C(=O)N4CCCC4)c2C)CC3)cc1`, “inactive”. For `CCc1nnc(SCC(=O)Nc2cc(OC)ccc2OC)nc1CC` the value was “inactive”; for `Cc1ccc(F)cc1S(=O)(=O)N1CCC(c2nc3ccccc3s2)CC1`, “inactive”; for `O=C(CN1CCN(c2ccc(O)cc2)CC1)Nc1cc(S(=O)(=O)N2CCOCC2)ccc1Cl`, 79.4 µM (active). As for `CCN(CC)S(=O)(=O)c1ccc2c(c1)N(CC(=O)NCC(C)c1ccccc1)C(=O)CO2` (stereo unspecified), the Potency result is “inactive”. As to `CCOc1ccc(C2C(C(=O)Nc3ccc(Cl)cc3)=C(C)Nc3nc(C(F)(F)F)nn32)cc1` (stereo unspecified), the Potency result is “inactive”. On to `Cc1cc2c(cc3c(SCc4cccc(Cl)c4)nnc(C)n32)o1`, for which the Potency result is “inactive”. For `CCCSc1ncc(Cl)c(C(=O)Nc2c(C(=O)Nc3ccccc3)oc3ccccc23)n1` the value was “inactive”; for `CCCC1CCC(=NNC(=S)NCCc2ccccc2)CC1` (stereo unspecified), 44.7 µM (active). Regarding `CCOc1ccc(NC(=S)NC(=O)/C=C/c2ccc(OC)cc2)c([N+](=O)[O-])c1`, the Potency result is “inactive”. For `CC(=O)N(C1=C(Cl)C(=O)c2ccccc2C1=O)c1ccc(C(=O)O)cc1` the value was 7.94 µM (active).

For `COc1ccc(C2CC(=O)N(Cc3ccccc3C)c3c2c(C)nn3-c2nc(C)cc(C)n2)c(OC)c1` (stereo unspecified), the Potency result was “inactive”. For `Cc1c(NC(=O)c2cc(=O)c3ccccc3o2)c(=O)n(-c2ccccc2)n1C` the value was “inactive”.

The values are drawn from PubChem BioAssay AID540317 (National Center for Advancing Translational Sciences (NCATS), 2011).
